# Assay results taken from publication PMC7862700, “An all-to-all approach to the identification of sequence-specific readers for epigenetic DNA modifications on cytosine”.
# Experiments:
# Test in all cases: DAPPL (digital affinity profiling via proximity ligation, sequencing); 10 mM Tris-HCl pH 7.5, 50 mM NaCl, 1 mM DTT, 4% glycerol, room temperature, 30 min; GST-TFs on glutathione beads, 16-mer random dsDNA library, 0.1% formaldehyde crosslink after washing; high values mean tight binding
# FLI1 = biological target: T1, FLI1 (Homo sapiens, UniProt Q01543 1-452); settings: protein: recombinant; tags: N-terminal GST; dsDNA, one strand shown
# T1 sequence: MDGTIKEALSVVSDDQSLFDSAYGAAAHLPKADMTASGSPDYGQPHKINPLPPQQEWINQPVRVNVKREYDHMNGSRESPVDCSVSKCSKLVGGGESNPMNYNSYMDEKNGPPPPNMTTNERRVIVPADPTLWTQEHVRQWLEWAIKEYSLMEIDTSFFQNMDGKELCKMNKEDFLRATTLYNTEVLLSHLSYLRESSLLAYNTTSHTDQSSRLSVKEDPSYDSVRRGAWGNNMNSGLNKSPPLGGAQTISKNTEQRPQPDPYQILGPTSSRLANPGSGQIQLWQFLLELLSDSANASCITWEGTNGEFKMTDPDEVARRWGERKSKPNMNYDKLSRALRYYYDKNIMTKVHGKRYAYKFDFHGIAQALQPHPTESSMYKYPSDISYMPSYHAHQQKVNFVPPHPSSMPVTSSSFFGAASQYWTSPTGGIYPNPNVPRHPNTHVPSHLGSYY
# In short: (§1)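 A tag-only sample was pooled with DNA-barcoded human transcription factors that had been expressed in yeast as GST fusions and captured on glutathione beads. The pools were incubated for 30 min at room temperature with 200 nmole of a random double-stranded 16-mer DNA library in Tris/NaCl/DTT/glycerol buffer, then washed, crosslinked with 0.1% formaldehyde, proximity-ligated (BsaI/T4 ligase, 1 h, 37 °C), PCR-amplified and sequenced on an Illumina NextSeq500. Binding signal is each hexamer's read frequency for a factor divided by its frequency for the tag-only sample.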
# ELK1 = biological target: T2, ELK1 (Homo sapiens, UniProt P19419 1-428); settings: protein: recombinant; tags: N-terminal GST; dsDNA, one strand shown
# T2 sequence: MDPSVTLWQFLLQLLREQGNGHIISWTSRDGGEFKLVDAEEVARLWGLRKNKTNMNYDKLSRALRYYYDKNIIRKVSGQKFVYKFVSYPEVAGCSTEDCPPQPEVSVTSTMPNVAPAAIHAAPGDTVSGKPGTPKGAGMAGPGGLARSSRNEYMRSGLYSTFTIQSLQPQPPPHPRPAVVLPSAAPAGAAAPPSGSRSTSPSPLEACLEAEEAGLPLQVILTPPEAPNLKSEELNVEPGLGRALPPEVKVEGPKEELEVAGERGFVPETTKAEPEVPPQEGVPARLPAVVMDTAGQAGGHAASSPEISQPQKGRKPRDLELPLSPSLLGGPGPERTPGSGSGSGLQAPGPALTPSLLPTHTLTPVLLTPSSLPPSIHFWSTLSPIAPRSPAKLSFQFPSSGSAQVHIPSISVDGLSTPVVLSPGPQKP
# In short: as §1
# GABPA = biological target: T3, GABPA (Homo sapiens, UniProt Q06546 1-454); settings: protein: recombinant; tags: N-terminal GST; dsDNA, one strand shown
# T3 sequence: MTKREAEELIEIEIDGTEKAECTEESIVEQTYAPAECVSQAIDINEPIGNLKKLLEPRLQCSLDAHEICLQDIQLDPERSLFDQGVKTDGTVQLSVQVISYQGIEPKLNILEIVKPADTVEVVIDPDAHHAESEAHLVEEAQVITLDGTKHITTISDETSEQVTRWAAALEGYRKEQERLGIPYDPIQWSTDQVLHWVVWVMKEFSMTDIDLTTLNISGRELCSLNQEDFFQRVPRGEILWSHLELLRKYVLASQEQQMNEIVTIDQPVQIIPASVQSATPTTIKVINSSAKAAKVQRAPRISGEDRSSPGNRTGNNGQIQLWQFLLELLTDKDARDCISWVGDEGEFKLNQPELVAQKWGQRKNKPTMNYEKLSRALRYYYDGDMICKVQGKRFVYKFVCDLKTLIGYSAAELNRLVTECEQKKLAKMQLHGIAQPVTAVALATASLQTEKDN
# In short: as §1
# ERG = biological target: T4, ERG (Homo sapiens, UniProt P11308 1-479); settings: protein: recombinant; tags: N-terminal GST; dsDNA, one strand shown
# T4 sequence: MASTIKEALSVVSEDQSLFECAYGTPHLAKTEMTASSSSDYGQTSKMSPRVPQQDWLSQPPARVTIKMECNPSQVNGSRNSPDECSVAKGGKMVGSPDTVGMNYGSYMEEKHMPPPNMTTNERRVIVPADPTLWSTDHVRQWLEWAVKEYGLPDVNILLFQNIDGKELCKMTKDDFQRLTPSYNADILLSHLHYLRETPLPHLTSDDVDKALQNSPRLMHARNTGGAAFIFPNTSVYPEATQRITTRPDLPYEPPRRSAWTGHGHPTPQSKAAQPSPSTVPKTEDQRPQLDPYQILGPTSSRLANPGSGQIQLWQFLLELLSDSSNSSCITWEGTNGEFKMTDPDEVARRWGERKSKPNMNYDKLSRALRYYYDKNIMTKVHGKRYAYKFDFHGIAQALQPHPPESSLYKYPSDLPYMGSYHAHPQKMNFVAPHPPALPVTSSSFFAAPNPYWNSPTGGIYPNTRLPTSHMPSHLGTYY
# In short: as §1
# ELF1 = ELF1 (Homo sapiens, UniProt P32519 1-619); settings: protein: recombinant; tags: N-terminal GST; dsDNA, one strand shown
# In short: as §1
# EHF = biological target: T5, EHF (Homo sapiens, UniProt Q9NZC4 1-300); settings: protein: recombinant; tags: N-terminal GST; dsDNA, one strand shown
# T5 sequence: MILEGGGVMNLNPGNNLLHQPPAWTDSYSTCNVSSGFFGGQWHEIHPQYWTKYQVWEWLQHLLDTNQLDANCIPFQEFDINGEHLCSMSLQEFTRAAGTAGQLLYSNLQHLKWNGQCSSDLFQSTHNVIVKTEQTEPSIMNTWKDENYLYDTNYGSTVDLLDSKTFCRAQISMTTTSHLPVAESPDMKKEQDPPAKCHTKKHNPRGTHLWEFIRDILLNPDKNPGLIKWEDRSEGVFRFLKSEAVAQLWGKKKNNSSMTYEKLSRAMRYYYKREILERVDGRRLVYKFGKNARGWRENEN
# In short: as §1
# SPI1 = SPI1 (Homo sapiens, UniProt P17947 1-270); settings: protein: recombinant; tags: N-terminal GST; dsDNA, one strand shown
# In short: as §1
# SPIB = SPIB (Homo sapiens, UniProt Q01892 1-262); settings: protein: recombinant; tags: N-terminal GST; dsDNA, one strand shown
# In short: as §1
# ELK3 = biological target: T6, ELK3 (Homo sapiens, UniProt P41970 1-407); settings: protein: recombinant; tags: N-terminal GST; dsDNA, one strand shown
# T6 sequence: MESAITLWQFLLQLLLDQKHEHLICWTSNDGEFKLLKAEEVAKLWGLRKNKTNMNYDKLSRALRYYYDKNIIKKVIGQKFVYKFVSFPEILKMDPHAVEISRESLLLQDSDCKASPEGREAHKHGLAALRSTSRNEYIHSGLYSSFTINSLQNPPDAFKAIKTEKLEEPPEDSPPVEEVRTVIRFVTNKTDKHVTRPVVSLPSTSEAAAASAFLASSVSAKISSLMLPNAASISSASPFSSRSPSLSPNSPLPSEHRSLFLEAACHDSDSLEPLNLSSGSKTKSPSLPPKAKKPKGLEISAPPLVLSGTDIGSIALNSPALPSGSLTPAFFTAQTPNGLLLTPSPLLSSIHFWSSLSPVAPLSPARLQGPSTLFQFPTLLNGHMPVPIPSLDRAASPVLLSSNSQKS
# In short: as §1
# FEV = biological target: T7, FEV (Homo sapiens, UniProt Q99581 1-238); settings: protein: recombinant; tags: N-terminal GST; dsDNA, one strand shown
# T7 sequence: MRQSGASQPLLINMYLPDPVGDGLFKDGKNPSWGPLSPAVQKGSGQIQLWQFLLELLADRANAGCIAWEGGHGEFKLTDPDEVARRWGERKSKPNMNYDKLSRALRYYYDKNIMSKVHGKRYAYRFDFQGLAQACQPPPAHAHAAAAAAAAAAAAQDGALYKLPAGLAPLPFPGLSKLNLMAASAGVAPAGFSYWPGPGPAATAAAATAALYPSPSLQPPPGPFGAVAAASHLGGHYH
# In short: as §1
# ETV5 = ETV5 (Homo sapiens, UniProt P41161 1-510); settings: protein: recombinant; tags: N-terminal GST; dsDNA, one strand shown
# In short: as §1
# HSF1 = HSF1 (Homo sapiens, UniProt Q00613 1-529); settings: protein: recombinant; tags: N-terminal GST; chain copies: 3; dsDNA, one strand shown
# In short: as §1
# SPIC = biological target: T8, SPIC (Homo sapiens, UniProt Q8N5J4 1-248); settings: protein: recombinant; tags: N-terminal GST; dsDNA, one strand shown
# T8 sequence: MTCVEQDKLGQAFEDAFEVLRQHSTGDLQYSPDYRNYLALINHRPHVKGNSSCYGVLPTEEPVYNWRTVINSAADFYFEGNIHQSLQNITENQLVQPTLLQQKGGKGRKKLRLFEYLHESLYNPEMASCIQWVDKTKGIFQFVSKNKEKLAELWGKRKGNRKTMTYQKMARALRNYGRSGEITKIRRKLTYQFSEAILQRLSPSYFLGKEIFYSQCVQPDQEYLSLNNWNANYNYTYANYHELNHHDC
# In short: as §1
# ELF4 = ELF4 (Homo sapiens, UniProt Q99607 1-663); settings: protein: recombinant; tags: N-terminal GST; dsDNA, one strand shown
# In short: as §1
# ELK4 = biological target: T9, ELK4 (Homo sapiens, UniProt P28324-2 1-405); settings: protein: recombinant; tags: N-terminal GST; dsDNA, one strand shown
# T9 sequence: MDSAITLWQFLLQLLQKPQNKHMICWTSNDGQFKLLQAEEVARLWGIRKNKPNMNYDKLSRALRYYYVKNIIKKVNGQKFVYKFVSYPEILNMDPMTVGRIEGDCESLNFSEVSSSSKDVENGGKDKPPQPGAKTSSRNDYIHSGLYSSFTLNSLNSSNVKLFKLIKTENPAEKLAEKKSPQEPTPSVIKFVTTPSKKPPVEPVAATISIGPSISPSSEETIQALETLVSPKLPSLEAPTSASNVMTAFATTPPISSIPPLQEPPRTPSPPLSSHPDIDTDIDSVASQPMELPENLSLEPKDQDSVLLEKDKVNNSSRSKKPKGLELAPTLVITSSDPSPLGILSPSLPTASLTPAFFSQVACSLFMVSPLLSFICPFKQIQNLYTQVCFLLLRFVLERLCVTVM
# In short: as §1
# ETV2 = biological target: T10, ETV2 (Homo sapiens, UniProt O00321 1-342); settings: protein: recombinant; tags: N-terminal GST; dsDNA, one strand shown
# T10 sequence: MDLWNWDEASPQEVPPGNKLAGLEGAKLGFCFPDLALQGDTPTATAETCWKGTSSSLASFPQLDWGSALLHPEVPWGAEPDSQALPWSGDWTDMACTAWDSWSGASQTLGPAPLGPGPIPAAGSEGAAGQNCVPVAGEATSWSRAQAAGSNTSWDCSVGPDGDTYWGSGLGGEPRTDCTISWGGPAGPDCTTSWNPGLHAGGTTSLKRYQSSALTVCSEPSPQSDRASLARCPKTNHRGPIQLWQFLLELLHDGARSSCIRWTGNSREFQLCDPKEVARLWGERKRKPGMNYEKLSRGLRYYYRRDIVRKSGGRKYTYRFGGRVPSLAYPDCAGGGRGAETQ
# In short: as §1
# ELF3 = biological target: T11, ELF3 (Homo sapiens, UniProt P78545 1-371); settings: protein: recombinant; tags: N-terminal GST; dsDNA, one strand shown
# T11 sequence: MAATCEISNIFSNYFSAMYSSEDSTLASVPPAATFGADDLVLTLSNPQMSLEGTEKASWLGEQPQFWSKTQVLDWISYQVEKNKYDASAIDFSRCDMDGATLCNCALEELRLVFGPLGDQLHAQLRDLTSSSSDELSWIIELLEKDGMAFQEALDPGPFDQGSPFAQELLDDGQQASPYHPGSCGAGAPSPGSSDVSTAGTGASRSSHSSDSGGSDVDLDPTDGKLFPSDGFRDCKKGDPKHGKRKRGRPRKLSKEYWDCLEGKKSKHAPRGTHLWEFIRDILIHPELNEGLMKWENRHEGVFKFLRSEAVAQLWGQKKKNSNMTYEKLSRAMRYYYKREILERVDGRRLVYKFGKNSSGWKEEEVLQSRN
# In short: as §1
# CRX = CRX (Homo sapiens, UniProt O43186 1-299); settings: protein: recombinant; tags: N-terminal GST; dsDNA, one strand shown
# In short: as §1
# ETV1 = ETV1 (Homo sapiens, UniProt P50549 1-477); settings: protein: recombinant; tags: N-terminal GST; dsDNA, one strand shown
# In short: as §1
# ELF4, sequence (Q99607 whole entry): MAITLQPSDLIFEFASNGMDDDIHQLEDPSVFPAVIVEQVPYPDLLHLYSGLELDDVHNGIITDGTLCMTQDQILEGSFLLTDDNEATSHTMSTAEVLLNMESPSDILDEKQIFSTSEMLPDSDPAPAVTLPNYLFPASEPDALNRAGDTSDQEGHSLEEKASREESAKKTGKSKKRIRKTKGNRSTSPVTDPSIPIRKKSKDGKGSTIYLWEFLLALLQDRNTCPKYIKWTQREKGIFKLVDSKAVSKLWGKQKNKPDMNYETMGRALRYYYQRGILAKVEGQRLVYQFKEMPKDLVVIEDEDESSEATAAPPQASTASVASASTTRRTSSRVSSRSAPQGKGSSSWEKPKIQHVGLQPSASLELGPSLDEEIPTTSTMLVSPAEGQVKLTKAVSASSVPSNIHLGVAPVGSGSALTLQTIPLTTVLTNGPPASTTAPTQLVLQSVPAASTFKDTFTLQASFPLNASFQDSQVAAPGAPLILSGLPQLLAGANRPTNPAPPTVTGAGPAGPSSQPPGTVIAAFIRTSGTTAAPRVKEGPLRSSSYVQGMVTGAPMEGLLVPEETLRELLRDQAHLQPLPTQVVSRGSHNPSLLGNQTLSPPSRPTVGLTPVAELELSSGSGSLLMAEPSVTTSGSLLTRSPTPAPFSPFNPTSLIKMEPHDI
# CRX, sequence (O43186 whole entry): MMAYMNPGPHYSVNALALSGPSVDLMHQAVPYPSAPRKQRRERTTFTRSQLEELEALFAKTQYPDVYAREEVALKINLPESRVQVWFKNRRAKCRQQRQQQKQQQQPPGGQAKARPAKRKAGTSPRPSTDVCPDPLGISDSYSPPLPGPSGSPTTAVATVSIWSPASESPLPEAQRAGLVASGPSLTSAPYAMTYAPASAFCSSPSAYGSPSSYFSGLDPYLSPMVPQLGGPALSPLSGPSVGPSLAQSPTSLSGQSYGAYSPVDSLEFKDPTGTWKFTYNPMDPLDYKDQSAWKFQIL
# SPIB, sequence (Q01892 whole entry): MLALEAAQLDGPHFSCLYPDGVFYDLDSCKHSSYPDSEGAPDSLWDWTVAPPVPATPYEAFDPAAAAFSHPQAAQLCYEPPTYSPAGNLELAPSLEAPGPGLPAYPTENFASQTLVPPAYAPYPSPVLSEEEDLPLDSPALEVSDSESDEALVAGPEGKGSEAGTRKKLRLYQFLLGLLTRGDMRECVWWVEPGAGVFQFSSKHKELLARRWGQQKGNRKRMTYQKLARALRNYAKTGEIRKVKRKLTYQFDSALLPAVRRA
# ETV5, sequence (P41161 whole entry): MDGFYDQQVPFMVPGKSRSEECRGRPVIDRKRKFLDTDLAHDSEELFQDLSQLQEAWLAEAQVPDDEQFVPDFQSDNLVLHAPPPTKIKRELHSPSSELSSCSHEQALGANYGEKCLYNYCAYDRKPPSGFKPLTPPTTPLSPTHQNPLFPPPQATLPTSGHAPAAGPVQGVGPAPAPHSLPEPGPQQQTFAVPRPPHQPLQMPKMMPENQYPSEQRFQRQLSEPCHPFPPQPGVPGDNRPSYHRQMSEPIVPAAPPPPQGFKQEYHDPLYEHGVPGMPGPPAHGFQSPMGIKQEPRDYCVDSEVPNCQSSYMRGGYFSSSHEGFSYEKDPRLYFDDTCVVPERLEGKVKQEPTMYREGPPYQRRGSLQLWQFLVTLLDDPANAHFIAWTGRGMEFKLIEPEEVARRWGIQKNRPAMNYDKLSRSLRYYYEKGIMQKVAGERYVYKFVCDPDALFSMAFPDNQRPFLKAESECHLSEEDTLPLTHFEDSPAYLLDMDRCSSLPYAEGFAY
# ELF1, sequence (P32519 whole entry): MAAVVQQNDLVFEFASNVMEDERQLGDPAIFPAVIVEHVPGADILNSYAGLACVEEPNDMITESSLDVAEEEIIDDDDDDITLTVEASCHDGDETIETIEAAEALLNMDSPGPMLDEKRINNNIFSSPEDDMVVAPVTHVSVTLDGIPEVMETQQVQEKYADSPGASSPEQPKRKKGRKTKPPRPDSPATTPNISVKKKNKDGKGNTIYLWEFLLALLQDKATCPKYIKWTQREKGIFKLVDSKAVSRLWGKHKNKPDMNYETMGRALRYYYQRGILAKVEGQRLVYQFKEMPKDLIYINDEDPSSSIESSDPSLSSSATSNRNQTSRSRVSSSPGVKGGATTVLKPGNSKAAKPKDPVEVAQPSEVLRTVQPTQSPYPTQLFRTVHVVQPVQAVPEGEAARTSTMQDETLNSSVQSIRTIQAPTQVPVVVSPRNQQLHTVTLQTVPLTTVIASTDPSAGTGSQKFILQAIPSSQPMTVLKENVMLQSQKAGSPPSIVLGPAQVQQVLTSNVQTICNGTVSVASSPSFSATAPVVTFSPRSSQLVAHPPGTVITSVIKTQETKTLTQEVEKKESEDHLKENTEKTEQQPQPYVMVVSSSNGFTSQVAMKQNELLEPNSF
# ETV1, sequence (P50549 whole entry): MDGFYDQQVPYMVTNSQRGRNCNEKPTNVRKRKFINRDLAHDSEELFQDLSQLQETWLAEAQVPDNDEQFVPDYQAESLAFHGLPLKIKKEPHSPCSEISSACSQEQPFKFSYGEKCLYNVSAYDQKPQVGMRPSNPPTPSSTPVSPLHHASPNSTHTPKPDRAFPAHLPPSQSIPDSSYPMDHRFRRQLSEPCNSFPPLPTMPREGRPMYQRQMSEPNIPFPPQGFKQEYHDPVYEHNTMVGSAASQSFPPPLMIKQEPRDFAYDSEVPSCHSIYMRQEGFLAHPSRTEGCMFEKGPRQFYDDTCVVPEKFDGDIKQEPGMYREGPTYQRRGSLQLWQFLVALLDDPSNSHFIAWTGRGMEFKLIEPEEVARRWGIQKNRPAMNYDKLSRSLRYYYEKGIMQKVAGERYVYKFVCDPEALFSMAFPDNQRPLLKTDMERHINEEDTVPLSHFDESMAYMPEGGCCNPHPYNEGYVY
# HSF1, sequence (Q00613 whole entry): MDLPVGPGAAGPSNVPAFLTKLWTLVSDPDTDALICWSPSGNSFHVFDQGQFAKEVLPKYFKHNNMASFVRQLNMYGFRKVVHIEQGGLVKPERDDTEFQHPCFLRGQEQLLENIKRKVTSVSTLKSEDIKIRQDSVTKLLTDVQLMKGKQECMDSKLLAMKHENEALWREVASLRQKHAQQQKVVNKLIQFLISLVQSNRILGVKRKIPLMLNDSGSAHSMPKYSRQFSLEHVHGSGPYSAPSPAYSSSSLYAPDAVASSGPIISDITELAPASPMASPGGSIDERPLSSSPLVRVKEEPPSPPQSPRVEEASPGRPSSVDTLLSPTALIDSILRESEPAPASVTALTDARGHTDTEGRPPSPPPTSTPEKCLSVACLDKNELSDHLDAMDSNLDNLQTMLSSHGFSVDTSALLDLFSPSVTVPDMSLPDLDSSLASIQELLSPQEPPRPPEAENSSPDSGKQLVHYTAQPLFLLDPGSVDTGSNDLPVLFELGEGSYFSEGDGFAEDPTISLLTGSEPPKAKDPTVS
sequence,measurement,setting,value
CTCGCT,binding signal,FLI1,"1.81 fold enrichment (6-mer frequency, TF over GST control)"
same,binding signal,ELK1,"1.67 fold enrichment (6-mer frequency, TF over GST control)"
same,binding signal,GABPA,"1.72 fold enrichment (6-mer frequency, TF over GST control)"
same,binding signal,ERG,"1.63 fold enrichment (6-mer frequency, TF over GST control)"
same,binding signal,ELF1,"1.75 fold enrichment (6-mer frequency, TF over GST control)"
same,binding signal,EHF,"1.6 fold enrichment (6-mer frequency, TF over GST control)"
same,binding signal,SPI1,"1.54 fold enrichment (6-mer frequency, TF over GST control)"
same,binding signal,SPIB,"1.81 fold enrichment (6-mer frequency, TF over GST control)"
same,binding signal,ELK3,"1.41 fold enrichment (6-mer frequency, TF over GST control)"
same,binding signal,FEV,"1.67 fold enrichment (6-mer frequency, TF over GST control)"
same,binding signal,ETV5,"1.66 fold enrichment (6-mer frequency, TF over GST control)"
same,binding signal,HSF1,"1.66 fold enrichment (6-mer frequency, TF over GST control)"
same,binding signal,SPIC,"1.76 fold enrichment (6-mer frequency, TF over GST control)"
same,binding signal,ELF4,"1.56 fold enrichment (6-mer frequency, TF over GST control)"
same,binding signal,ELK4,"1.68 fold enrichment (6-mer frequency, TF over GST control)"
same,binding signal,ETV2,"1.52 fold enrichment (6-mer frequency, TF over GST control)"
same,binding signal,ELF3,"1.83 fold enrichment (6-mer frequency, TF over GST control)"
same,binding signal,CRX,"1.37 fold enrichment (6-mer frequency, TF over GST control)"
same,binding signal,ETV1,"1.71 fold enrichment (6-mer frequency, TF over GST control)"
